Test results from ChEMBL document CHEMBL3988442, “University of Dundee, Small-Polar-MMV Screening Library” (2021).
The whole screen tested about 48,000 compounds, of which about 13,000 (27%) showed an effect of 50% or more. This is one part of the list.

The molecules below were run on Wolbachia pipientis (assay: Anti-Wolbachia Cell-Based Screen). Conditions: 5 µM.
Type: functional
Parameters: scale not given: in the data most compounds retested in dose-response had high values

Structure (SMILES) | Percent Effect [%]
COc1ccc(CNC(=O)NC2CCN(CC3CCCC3)CC2)cn1 | 15.19
Cc1cccnc1N1CCN(C(=O)C(C)n2ccnc2C(C)C)CC1 (stereo not drawn) | -23.9
CC(C)C(=O)NCCc1cc2nc(-c3ccncc3)ccn2n1 | 130.4
Cc1ccc(Sc2ccc(CN3CCC4(CC3)NCCNC4=O)o2)cc1 | -3.78
CC(C)Oc1ccc(C(=O)Nc2nncs2)cn1 | -3.461
N#Cc1ccc(CN2CCN(C(=O)C3CCC3)[C@@H]3CS(=O)(=O)C[C@@H]32)cc1 | -4.315
CC(=O)N1Cc2ccccc2CC2(CCCCN2C)C1 (stereo not drawn) | 130.2
CCc1nccn1C1CCCN(C(=O)c2ccc3nncn3c2)C1 (stereo not drawn) | -7.143
Cc1ncc(CN(C)CC(O)c2ccc(Br)cc2)s1 (stereo not drawn) | 5.745
Cc1nc(NCCSc2cnn[nH]2)c2c(C)noc2n1 | -13.5
CC(C)(C)c1ncc(C(=O)NCCNC(=O)c2ccco2)s1 | 107.2
COCCN1CCC(CN(CC2CCCO2)C(=O)Cc2cccs2)CC1 (stereo not drawn) | 153.6
CC1(C)CNC(=O)c2nc(CCN3CCC(C(N)=O)CC3)[nH]c2C1 | -47.56
Cc1cncc(C(=O)N2CCC(Cn3cc(-c4ccsc4)nn3)CC2)c1 | -0.4456
N#Cc1ccc(C(=O)N2CCc3c(COCC4CC4)cncc3C2)cc1 | 120.9
CCN1CC2(CC1=O)CN(C(=O)COC)CCN(S(C)(=O)=O)C2 (stereo not drawn) | -10.66
O=C(C1CCC2(CCN(Cc3cccnc3)CC2)CO1)N1CCCC1.O=C(O)C(F)(F)F.O=C(O)C(F)(F)F (stereo not drawn) | 90.21
COc1nc2c(cc1C(=O)NCCCc1csc(N)n1)CCC2 | -5.437
Cc1cccc(=O)n1CCCNc1nc(N(C)C)nc2c1CCNC2 | 32.54
CN(CC(=O)N(C)C)Cc1ccc(C#N)cc1F | -6.679
Cc1nocc1C(=O)N1CCc2c(CN(C)C)nn(C)c2C1 | 93.65
c1ccc(Cn2cccn2)c(CNCC2CNc3ccnn3C2)c1 (stereo not drawn) | 2.44
CC(C)C(C)NC(=O)c1ncn2c1CN(C)S(=O)(=O)c1ccccc1-2.O=C(O)C(F)(F)F (stereo not drawn) | 211.3
COc1cccc2c1OCC(Cc1cc(C(=O)N3CCCC3)ccn1)C2 (stereo not drawn) | 103.2
COc1ccc(CN[C@H]2CC[C@@]3(CCC(=O)N3)CC2)cc1.O=C(O)C(F)(F)F | 13.86
Cc1ccc(OCCCNC(=O)Cc2nc3ncccn3n2)cc1 | -3.394

Structure (SMILES) | Percent Effect [%]
CN(CCOc1cccc(S(C)(=O)=O)c1)CC(F)F | 95.25
O=C(NC1CCCN(c2ccccc2Cl)C1)c1c[nH]nn1 (stereo not drawn) | 87
COCCc1noc(CN(C)c2cc(C)ncn2)n1 | -9.011
Cl.Cl.NCC(=O)N1CCCC(c2cncc(Nc3ncccn3)n2)C1 (stereo not drawn) | -7.502
O=C(O)C(F)(F)F.O=C(c1ncccn1)N1C[C@H]2CCC[C@@]2(COCc2ccncc2)C1 | 6.096
Cc1cnc(NC(=O)c2cccc(CN(C)Cc3ncccc3C)c2)s1 | 0.1885
CCc1nc(C#N)c(N2CCC(c3nc(-c4ccccc4)no3)CC2)o1 | -18.26
Cc1ccc(C(=O)N2C[C@H]3CC[C@@H]2CN(S(=O)(=O)N(C)C)C3)c(O)c1 | -19.11
Cc1cnn(C2CN(CC(=O)NCC3(c4ccccc4)CCC3)C2)c1 | -4.16
CSc1nccn1-c1cccc(C(=O)NCCCN2CCOCC2)c1 | 1.615
CCC(Nc1nc(C)nc2c1cnn2C)c1ncnn1CC (stereo not drawn) | 13.02
OC(CN(Cc1ccccc1)Cc1ccccn1)c1cccs1 (stereo not drawn) | -16.67
CCOC(=O)c1ccccc1NC(=O)CN(C)Cc1ccccc1Cl.O=C(O)C(=O)O | 16.66
Cc1ncc(CNC(=O)N(C)Cc2ccc([S+](C)[O-])cc2)s1 (stereo not drawn) | -5.78
COCCn1ccnc1C1CCCN(C(=O)c2ccncc2F)C1 (stereo not drawn) | 0
CCN1CCN(S(=O)(=O)c2cc(Cl)c(Cl)cc2C)CC1 | 4.693
Cc1nccn1CCC1CCCCN1Cc1cnc(N(C)C)nc1 (stereo not drawn) | -18.73
Cc1[nH]c2c(C)ccc(C)c2c1CC(=O)NCCCNc1cccnc1 | -12.73
O=C(CCc1ccc(F)cc1)NS(=O)(=O)c1ccc2c(c1)OCCCO2 | 20.72
Cc1cccc(CN2C[C@@H]3CN(C(=O)c4ccco4)C[C@@H]3C2=O)c1 | -8.497
O=C(O)C(F)(F)F.O=C(O)C(F)(F)F.O=C1CCC2(CCCN(Cc3nccs3)C2)N1CC1CC1 (stereo not drawn) | -83.2
CCC(Nc1nc(CCN)nc2ccccc12)c1cc(C)ccn1 (stereo not drawn) | 5.857
O=C(NCC1(O)CCOC1)NCC1(c2ccccc2Cl)CC1 (stereo not drawn) | 3.661
CC(NC(=O)N(C)CCCOc1ccc(F)cc1)c1nncn1C (stereo not drawn) | 8.721
Cn1nnc2cc(C(=O)NS(=O)(=O)c3cccc(C#N)c3)ccc21 | -4.102
Cc1nc(CN2CCC3(CCCN(C(=O)c4cnccn4)C3)C2)cs1.O=C(O)C(F)(F)F (stereo not drawn) | -5.513

Structure (SMILES) | Percent Effect [%]
CC(=O)N1N=C(c2ccccc2)OC1C(=O)NCCOc1ccccc1 (stereo not drawn) | 130.7
CNC(=O)C1Cn2ccnc2C2(CCN(Cc3csc(C)n3)CC2)O1 (stereo not drawn) | 2.029
CC(=O)N1CCCN(C(=O)Cc2c(C)nc(C)[nH]c2=O)CC1 | -4.556
NC(=O)CNC(=O)c1cc(Cn2cnc3ccccc32)[nH]n1 | -4.781
CC(C)CN1C(=O)CO[C@@H]2CN(C(=O)N(C)C)C[C@H]21 | 9.504
CN(C)C(=O)N1CCN(Cc2noc(Cc3ccccc3)n2)CC1 | -7.499
COc1cccc(N2CCN(C(=O)C(C)Oc3ccccc3)CC2=O)c1 (stereo not drawn) | 9.152
Cc1ccsc1CNC(=O)NC1CCCc2c1cnn2CCO (stereo not drawn) | 0.2453
Nc1cc(C(=O)N2CCC(Oc3cccc(C(F)(F)F)c3)CC2)ccn1 | 0.5907
CC(C)(C)C(=O)N1CCC2(COCc3cnc(N4CCOCC4)nc32)C1 (stereo not drawn) | -4.302
Cn1cc(C2CC(=O)NC23CCN(Cc2ccncc2)CC3)cn1.O=C(O)C(F)(F)F.O=C(O)C(F)(F)F (stereo not drawn) | 100.3
CCCc1cc(N2CCC(N[C@H]3CC[C@H](O)CC3)CC2)nc(C)n1 | -4.932
CNS(=O)(=O)CCNc1cc(C)nc2cc(C)nn12 | -6.261
Cc1cccc(C(=O)N2CCc3ncnc(C4CCOC4)c3CC2)n1.O=C(O)C(F)(F)F (stereo not drawn) | -11.48
CN(C)CCN(Cc1ccsc1)C(=O)C1=NNC(=O)CC1 | -24.72
O=C(O)C(F)(F)F.O=C([C@@H]1C[C@@H]2CCN(C3CCOCC3)C[C@H]2O1)N1CCOCC1 | 89.37
O=C(O)C(F)(F)F.O=C(c1ccccc1)N1CCS(=O)(=O)[C@@H]2CCNCC[C@@H]21 | -7.979
CCNc1ncc(C(=O)NC2CCc3ccccc3C2)cn1 (stereo not drawn) | 2.788
CC(C)CN1CCc2[nH]cnc2C12CCN(C(=O)c1ccc[nH]1)CC2 | 3.052
COCc1ncn2c1CN(S(=O)(=O)c1ccc(C)cc1)CC2 | -7.243
Cn1ccnc1CCNS(=O)(=O)c1ccc(Br)cc1 | -0.8619
CCN1CCc2[nH]cnc2C12CCN(c1ccc(Cl)c(C(=O)O)n1)CC2 | -7.204
O=C(Nc1nncs1)NC1CCOc2ccccc21 (stereo not drawn) | 13.17
CC(=O)c1cccc(NC(=O)NCCOCC2CC2)c1 | 4.489
O=C(O)C(F)(F)F.O=c1cccnn1CC1CN(CC2CCCC2)Cc2nccn2C1 (stereo not drawn) | 100.1
CN(Cc1ccccc1)CC1CC2(CO1)CN(Cc1nccs1)C2 (stereo not drawn) | 11.68

Structure (SMILES) | Percent Effect [%]
CCc1nc(C2CCCN(C(=O)c3cccc(Cl)c3)C2)no1 (stereo not drawn) | 126.3
NC(=O)NC(CC(=O)N1CCc2sccc2C1)c1ccccc1F (stereo not drawn) | 105.1
CN(C)C(=O)CN1C[C@@H]2CC[C@H](C1)N(C(=O)CCn1cncn1)C2 | -10.88
CN1CCN(Cc2cnc(S(=O)(=O)CC3CC3)n2CC2CCCO2)CC1 (stereo not drawn) | -10.61
CCc1nc(C(=O)N2CCN(CCc3ccc(OC)cc3)CC2)c[nH]1 | -9.12
Cc1ccc(-c2nc(CCNC(=O)CCN3CCOC3=O)co2)cc1 | 4.701
O=C(CN1CCCC(c2ccc(C(=O)O)cc2)C1)NC1CC1 (stereo not drawn) | -9.643
Cl.NCC1CCC(c2c(C(=O)NCCO)sc3ccccc23)CC1 (stereo not drawn) | 105.7
COCCN1C(=O)[C@]2(CC[C@@H]3CN(C(=O)NCC(C)C)C[C@@H]32)N=C1C | -10.16
CC(C)N1CCC(c2n[nH]cc2S(C)(=O)=O)CC1 | 115.7
CCC(NCc1ccccn1)c1ccccc1OCC(=O)NC (stereo not drawn) | 13.68
CS(=O)(=O)N1CC[C@H]2OCC[C@@]2(C(=O)NCC2CC2)C1 | 83.9
CCOCc1nc(N2CCCC2)sc1C(=O)NCc1ccco1 | 113.4
CCN(CCCNc1ncnc2cc(F)c(F)cc12)S(C)(=O)=O | -17.06
CC(C)N1CCC(Nc2ccn(Cc3ccccn3)n2)C1=O (stereo not drawn) | 7.705
Cc1ccc(N2CCCC3(COCCN(c4cnccn4)C3)C2)nn1 (stereo not drawn) | 122.4
O=C(Cn1cc(C(=O)O)ccc1=O)Nc1cc(F)ccc1F | -7.497
Clc1cncc(NCc2cccc(OCCN3CCOCC3)c2)n1 | 2.735
CN1CCC(N2CCC(C(=O)N(C)C)CC2)CC1.O=C(O)C(F)(F)F.O=C(O)C(F)(F)F | 107.5
COc1ccccc1CN(C)C(=O)c1cc(CN2CCC(O)CC2)on1 | -15.1
CCn1nc(C)c(CN2CCC(c3ccn[nH]3)C2)c1C (stereo not drawn) | 102.4
Cc1cc(OCC(O)c2nc3c([nH]2)CC(C)(C)CNC3=O)ccc1Cl (stereo not drawn) | 90.28
CCn1cc(CN(C)S(=O)(=O)c2ccc(Cl)cc2)cn1 | -0.8604
Cc1ccc(-n2nnc(C(=O)NC(C)C)c2C2CC2)cc1 | 124.2
CCNC(=O)C1CN(Cc2c(-c3cc(C)on3)nn(C)c2Cl)CCO1 (stereo not drawn) | -15.99
